According to PubChem BioAssay AID720504 (National Center for Advancing Translational Sciences (NCATS), 2013):
Out of some 360,000 compounds screened, about 10,000 (2.8%) were called active. Another 4% or so got no clear call; they are omitted. Only a selection was taken, and actives are over-represented in it overall. Unmarked numbers belong to inactive results. The call rests on the fitted dose curve; in most records, active means well fitted inhibition curve with a large enough effect; inconclusive means small, poorly fitted or top-dose-only effect; inactive means flat fitted curve, though single readings scatter.
Further: nearly all actives have a fitted effect of over 65% in size.
On the % scale 0 is the no-effect control and ±100 the full control effect; potency means the concentration at half of the fitted maximal effect.
Wherever max response, negative = inhibition is given: series mostly up to about 57 µM.

These molecules were tested against Serine/threonine-protein kinase PLK1 (Homo sapiens) (UniProt P53350) (assay: qHTS for Inhibitors of PLK1-PDB (polo-like kinase 1 - polo-box domain): Primary Screen). Details: Plk1 PBD binding of FITC phosphopeptide, fluorescence polarization.
Serine/threonine-protein kinase PLK1 (Homo sapiens), sequence (P53350 whole entry, looked up, the tested form may be a part): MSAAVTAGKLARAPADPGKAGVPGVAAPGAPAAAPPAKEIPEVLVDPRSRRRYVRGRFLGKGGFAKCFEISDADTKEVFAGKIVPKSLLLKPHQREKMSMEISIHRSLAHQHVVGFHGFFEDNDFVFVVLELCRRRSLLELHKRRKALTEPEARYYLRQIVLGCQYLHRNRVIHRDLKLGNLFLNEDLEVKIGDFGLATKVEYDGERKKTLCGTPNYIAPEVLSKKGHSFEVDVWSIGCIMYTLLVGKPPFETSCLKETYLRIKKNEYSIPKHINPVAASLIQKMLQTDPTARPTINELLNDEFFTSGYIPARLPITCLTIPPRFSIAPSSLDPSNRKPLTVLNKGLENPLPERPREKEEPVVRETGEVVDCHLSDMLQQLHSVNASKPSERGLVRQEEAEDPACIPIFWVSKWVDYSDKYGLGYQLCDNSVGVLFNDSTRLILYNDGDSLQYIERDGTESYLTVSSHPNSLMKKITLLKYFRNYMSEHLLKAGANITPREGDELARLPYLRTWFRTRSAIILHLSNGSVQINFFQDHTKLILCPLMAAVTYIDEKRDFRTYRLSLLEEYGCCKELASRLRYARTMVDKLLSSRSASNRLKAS
`C[C@@H]1CN([C@@H](C)CO)C(=O)c2cc(NS(C)(=O)=O)ccc2O[C@@H](C)CCCCO[C@H]1CN(C)C(=O)Nc1ccc2c(c1)OCO2` was tested, and the max response, negative = inhibition was -18.5%. With `COc1ccc(S(=O)(=O)N(C)C)cc1NC(=O)CSc1ncccn1` the Potency was 15 µM (active). `CC1(C(=O)NS(=O)(=O)c2ccccc2)CCN1C(=O)C1CCCCC1` (stereo unspecified) was tested, and the max response, negative = inhibition was -5.58%. `CCOC(=O)[C@]12CCC=C1N(Cc1ccco1)C(=O)[C@H](CC(=O)NCc1cccc(C(F)(F)F)c1)C2` was tested, and the max response, negative = inhibition was -26%. In the case of `COCCNC(=S)c1ccc(OC)cc1`, the Potency is reported as 26.7 µM (active). For `Cc1c(C)c2ccc(OCC(=O)N3CCN(c4cccc(Cl)c4)CC3)cc2oc1=O`, the max response, negative = inhibition was -4.22%. In the case of `N#Cc1ccc(-c2ccc3nccn3c2)cc1`, the max response, negative = inhibition is reported as -5.23%. `O=C(COC(=O)c1ccc(O)cc1)Nc1nccs1` showed a max response, negative = inhibition of -1.48%. For `CC(=O)Nc1cc(-c2ccccc2N(C)C)cn2c(-c3ccc(F)c(Cl)c3)cnc12`, the max response, negative = inhibition was -6.53%. With `CC(C)(C)C(=O)CSc1nc2ccccc2o1` the max response, negative = inhibition was -18%. `Nc1ccc2nc3c(=O)[nH]c(=S)[nH]c3nc2c1` was tested, and the Potency was 2.67 µM (active). `Cc1cccc(C)c1NC(=O)COC(=O)c1c(C)nn(-c2ccccc2)c1C` showed a max response, negative = inhibition of 2.85%. `Cc1nnc(Sc2nc3c(c(=O)[nH]c(=O)n3C)n2Cc2ccccc2)s1` showed a max response, negative = inhibition of 0.479%. `CC(OC(=O)c1cccnc1Cl)C(=O)NC1CCCCC1` (stereo unspecified) gave a max response, negative = inhibition of 1.67%. For `O=C(O)c1ccccc1NC(=S)NC(NC(=O)c1ccccc1[N+](=O)[O-])C(Cl)(Cl)Cl` (stereo unspecified), the Potency was 26.7 µM (active). With `O=C(Nc1cccc2ccccc12)c1[nH]c(-c2ccccc2)c2c1C(=O)N(C1CC1)C2=O` the max response, negative = inhibition was -21.7%. `COc1ccc(CC(N)c2csc(NC(=O)Nc3ccc(C(C)C)cc3)n2)cc1` (stereo unspecified) gave a max response, negative = inhibition of -5.6%. With `CCn1c(=S)[nH]c2sc3c(c2c1=O)CCCCC3` the Potency was 23.8 µM (active). `CC(C)(C)NS(=O)(=O)c1ccc(NC(=O)NC2CCCCC2)cc1` gave a max response, negative = inhibition of -9.85%. `Cc1cccc(N2C(=O)SC(N(CC(=O)O)c3cccc(C)c3)C2=O)c1` (stereo unspecified) gave a max response, negative = inhibition of -27.2%. In the case of `CCOc1ccc(-c2cc(C(=O)N/N=C/c3ccc(O)cc3)c3ccccc3n2)cc1`, the max response, negative = inhibition is reported as 1.12%. With `CCCC/C=C/c1cccc2nncn12` the max response, negative = inhibition was 0.37%. With `Cc1sc2ncnc(SCC(=O)NC3CCS(=O)(=O)C3)c2c1C` (stereo unspecified) the max response, negative = inhibition was -10.2%. `CSc1ccccc1C(=O)NCc1ccccc1` showed a max response, negative = inhibition of -11.2%. `O=[N+]([O-])c1ccc(CN2CC(N3CCC(c4ccccc4)CC3)CS2(=O)=O)cc1` (stereo unspecified) was tested, and the max response, negative = inhibition was -13.3%. With `O=C(O)/C=C/C(=O)NNc1ccc([N+](=O)[O-])cc1` the Potency was 6.7 µM (active).
